Compound activity (PubChem)
APOBEC3A inh: APOBEC3A ssDNA deaminase inhibitors, primary screen, selectivity assay for APOBEC3G inhibitor project, biochemical, FAM/TAMRA oligo cleavage fluorescence; DNA dC->dU-editing enzyme APOBEC-3A (Homo sapiens), P31941; recombinant A3A, FAM/TAMRA ssDNA deamination fluorescence; inhibition, % at 20 µM; hit rate 0.41% among 330,000;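 active means at least 40% inhibition at 20 µM here, with at most 30% in a related deaminase screen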;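 further: plate controls were A3A with DMSO for no effect and wells lacking A3A enzyme for full effect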
Target sequence (P31941 whole entry, looked up): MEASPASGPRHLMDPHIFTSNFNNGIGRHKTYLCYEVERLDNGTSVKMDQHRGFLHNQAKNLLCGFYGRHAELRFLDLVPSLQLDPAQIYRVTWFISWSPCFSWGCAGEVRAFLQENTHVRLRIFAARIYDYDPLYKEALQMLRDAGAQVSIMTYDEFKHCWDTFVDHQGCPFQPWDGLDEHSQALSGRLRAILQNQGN
APOBEC3G inh: APOBEC3G DNA deaminase inhibitors, primary screen, biochemical, fluorescence, single-stranded DNA substrate, uHTS | recombinant A3G, ssDNA deamination FAM/TAMRA fluorescence | inhibition, % at 20 µM | hit rate 0.28% among 330,000 | AID 493012, 2011;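 active means inhibition of at least 40% at 20 µM, with no more than 30% in the related APOBEC3A deaminase screen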;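 further: plate controls were DMSO wells with A3G for no effect and wells lacking A3G enzyme for full effect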
Target sequence (Q9HC16 whole entry, looked up): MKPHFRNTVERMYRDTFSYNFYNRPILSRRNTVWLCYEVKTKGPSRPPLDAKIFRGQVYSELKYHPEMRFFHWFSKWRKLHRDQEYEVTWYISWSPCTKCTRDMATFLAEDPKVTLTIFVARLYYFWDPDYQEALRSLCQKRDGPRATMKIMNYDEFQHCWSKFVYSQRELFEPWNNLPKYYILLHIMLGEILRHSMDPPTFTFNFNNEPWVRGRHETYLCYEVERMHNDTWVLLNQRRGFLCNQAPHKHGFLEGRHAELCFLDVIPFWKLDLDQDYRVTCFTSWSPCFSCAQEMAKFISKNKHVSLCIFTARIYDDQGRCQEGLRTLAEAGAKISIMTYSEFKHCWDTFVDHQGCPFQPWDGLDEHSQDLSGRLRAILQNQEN
H9c2 protect: cardioprotection against H2O2-induced cell death, primary screen, uHTS, H9c2 cells, ATPLite luminescence. AID 588492, 2011. hit rate 0.63% among 360,000. protection from H2O2 cell death, % at 20 µM. H9c2 cardiomyocytes, H2O2 injury protection, 2 h;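 active means compounds giving at least 50% protection of heart cells from peroxide-induced death in the single-dose screen, raw or plate-pattern-corrected value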;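 further: 0% = DMSO wells with peroxide and 100% = DMSO wells without peroxide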
PfG6PD inh: PfG6PD enzyme inhibitors, primary screen, biochemical, fluorescence intensity, uHTS | glucose-6-phosphate dehydrogenase-6-phosphogluconolactonase (Plasmodium falciparum 3D7) | PfGluPho enzyme, NADPH resazurin-diaphorase fluorescence | inhibition, % at 20 µM | hit rate 0.78% among 350,000;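 active means inhibition reaching at least a set limit at 20 µM in the primary screen, cut at about 59% in these data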;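 further: 0% = DMSO wells with substrate and 100% = DMSO wells lacking glucose-6-phosphate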
NadD block: inhibitors of S. aureus NadD, primary screen, biochemical, colorimetric, uHTS; AID 602399, 2012; hit rate 0.78% among 360,000; Nicotinate-nucleotide adenylyltransferase NadD (Staphylococcus aureus N315); purified NadD enzyme, colorimetric absorbance read-out; inhibition, % at 20 µM; in the data active means inhibition above about 26%
TAG inh: inhibitors of triacylglycerol accumulation, primary screen, cell-based, uHTS, fluorescence, H9c2. inhibition, % at 12.5 µM. H9c2 cells, Nile Red lipid (TAG) fluorescence; cells loaded with 200 µM oleic acid. hit rate 0.66% among 230,000. AID 651582, 2012;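 active means pattern-corrected inhibition of lipid staining of at least 50% with the nuclear-stain viability signal not falling by more than 50%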;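 further: 0% = DMSO wells and 100% = triacsin C control wells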
PfG6PD confirm: PfG6PD inhibitors, hit retest, confirmation, biochemical, fluorescence intensity, single concentration; shares compounds with PfG6PD inh; recombinant PfGluPho, NADPH-diaphorase-resazurin fluorescence; inhibition, % at 20 µM; hit rate 34% among 2,400;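 active means inhibition of at least 50% at 20 µM in any single replicate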;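 further: 0% = DMSO with substrate and 100% = DMSO lacking glucose-6-phosphate substrate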
Diaph ctr 10uM: diaphorase inhibitors and chemical oxidizers, confirmation, counter-screen for P. falciparum G6PD inhibitor project, biochemical, fluorescence intensity, 10 µM NADPH; diaphorase-coupled resazurin reduction, NADPH 10 uM; hit rate 39% among 820; inhibition, % at 20 µM; shares compounds with PfG6PD inh;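 active means average inhibition reaching 50% or more with the compound at 20 µM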;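 further: resorufin red fluorescence formed as diaphorase reduces resazurin using NADPH; 0% = DMSO with enzyme and 100% = DMSO without enzyme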
Diaph ctr 30uM: diaphorase inhibitors and chemical oxidizers, confirmation, counter-screen for P. falciparum G6PD inhibitor project, biochemical, fluorescence intensity, 30 µM NADPH | Diaphorase/resazurin coupled assay, resorufin fluorescence | hit rate 29% among 820 | AID 504863, 2011 | shares compounds with PfG6PD inh | inhibition, % at 20 µM;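 active means inhibition averaging 50% or more, tested at 20 µM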;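 further: 0% = DMSO with enzyme and 100% = DMSO wells lacking diaphorase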
* hit, by the source's call; . = no result shown. In the library only some 2.9% were active in any assay of this set; here they are far more common.

SMILES	APOBEC3A inh	APOBEC3G inh	H9c2 protect	PfG6PD inh	NadD block	TAG inh	PfG6PD confirm	others
c1cc(CNc2ccc3c(c2)OCO3)ccn1	-0.7	12.5	3.3	61.2*	10.7	0.0	53.2*	Diaph ctr 10uM=15.0;Diaph ctr 30uM=11.4
COc1ccc(NC(=O)c2ccc3c(c2)NC(=O)CS3)cc1	39.0	3.3	-4.3	38.3	6.3	3.8	.
O=C(NCCS(=O)(=O)NCC1CCCO1)c1ccccc1 (stereo unspecified)	0.3	-3.3	1.5	-2.6	-4.6	7.5	.
O=C(N/N=C/c1ccc([N+](=O)[O-])cc1)c1cc(-c2ccc3c(c2)OCO3)n[nH]1	12.1	24.7	-5.3	-0.6	18.1	11.5	.
COc1cccc(NC(=O)c2ncc(Cl)c(Cl)c2Cl)c1	1.4	-9.3	-8.5	-8.6	-2.4	-1.2	.
CSC1SCC2C(=O)N(C)C(C(C)C)C(=O)OCC(NC(=O)c3cnc4ccccc4n3)C(=O)NC(C)C(=O)N(C)C1C(=O)N(C)C(C(C)C)C(=O)OCC(NC(=O)c1cnc3ccccc3n1)C(=O)NC(C)C(=O)N2C (stereo unspecified)	.	.	-4.1	59.3*	7.7	114.3	8.2
COc1ccc(CCCC(=O)NCC(=O)N/N=C/c2cc(Cl)ccc2OC)cc1	2.3	7.6	-0.4	82.8*	-2.0	.	55.4*	Diaph ctr 10uM=59.1*;Diaph ctr 30uM=53.3*
COc1ccccc1-n1c(=S)[nH]c2c(sc(=S)n2-c2ccccc2)c1=O	-2.5	-4.7	-2.0	63.1*	19.7	0.9	12.4
COc1ccc(NC(=O)CSc2ccc3c(c2)OCCO3)cc1S(N)(=O)=O	1.3	6.0	-2.2	3.4	-3.6	-13.5	.
O=C(Cc1cccs1)NCc1ccco1	-0.3	-5.3	1.9	14.5	1.7	15.7	.
Cc1cccc(C)c1NC(=O)CN(C)C(=O)c1cc([N+](=O)[O-])ccc1N1CCOCC1	1.6	6.6	-3.6	25.9	1.7	.	.
N#C/C(=C/c1ccc(N2CCCCCC2)o1)c1cccc(F)c1	-2.1	10.0	-12.1	64.9*	11.4	.	-3.8
Cc1cc(C)n(Cc2ccc(Cl)cc2Cl)c(=O)c1S(=O)(=O)c1ccccc1	1.8	-0.5	-22.4	70.9*	3.4	-56.8	21.1
COC(=O)CCC(=O)OC1(C)C(=O)C2=CN(CCc3ccccn3)C(c3ccc(OC)cc3)=CC2=C(Br)C1=O (stereo unspecified)	-2.4	-5.5	7.0	99.3*	7.5	-6.6	40.6
CCCn1cc(CN2CCC(n3nccc3NC(=O)c3ccccc3)CC2)c(C)n1	2.2	-4.0	-0.9	9.6	5.9	-3.9	.
CN1CCN(S(=O)(=O)c2ccc(N3CCN(c4ccc(O)cc4)CC3)c([N+](=O)[O-])c2)CC1	4.3	14.5	-6.3	71.7*	1.6	13.8	30.8
N#Cc1ccc(CC(=O)c2ccccc2)[nH]c1=O	.	.	1.9	-14.3	6.7	-27.7	.
CCCCC[C@@H](C)N1C[C@@H](COCc2ccccc2)Oc2cc(N3CCC[C@H]3COC)ccc2S1(=O)=O	.	.	.	.	-5.8	.	.
N#C/C(=C/c1ccc(N2CCOCC2)o1)c1ccc(Br)cc1	-9.1	16.5	-16.3	80.3*	16.6	-42.6	28.1
CCCCOC(=O)C1=C(C)Nc2ncnn2C1c1ccc(OCC)c(OC)c1 (stereo unspecified)	-3.4	-7.1	0.6	61.6*	2.1	.	28.8
N#C/C(=C\c1cccc(Cl)c1)C(=O)c1ccccc1	3.2	3.4	6.5	18.8	4.0	.	.
O=c1c2ccccc2sn1-c1ccc(Cl)cc1Cl	.	.	-34.6	129.2*	-1.7	28.3	109.3*	Diaph ctr 10uM=-3.7;Diaph ctr 30uM=2.5
Cc1ccc(S(=O)(=O)NC(=O)NC(C)c2ccc(F)cc2)cc1 (stereo unspecified)	-2.3	-13.2	2.5	-15.8	-1.3	.	.
COc1ccc(OC)c(/C=N/NC(=O)CCCC(=O)Nc2cccc(Br)c2)c1	5.8	-5.4	-5.8	75.3*	8.6	.	36.4
Cc1ccc(-n2nc3c(c2NC(=O)c2ccc4c(c2)OCO4)CS(=O)C3)cc1 (stereo unspecified)	-2.3	-5.7	9.0	8.4	-2.5	2.9	.
SMILES	APOBEC3A inh	APOBEC3G inh	H9c2 protect	PfG6PD inh	NadD block	TAG inh	PfG6PD confirm	others
Cc1cnc(NC(=O)C2COc3ccccc3O2)s1 (stereo unspecified)	4.7	-3.5	-11.8	4.5	0.8	1.2	.
CCN(CC)CCn1c2ccccc2c(=O)c2c(O)ccc(O)c21	.	.	0.5	84.0*	13.0	-7.6	98.4*	Diaph ctr 10uM=30.6;Diaph ctr 30uM=29.7
CCOc1ccccc1-n1c(=S)sc2c(=O)n(-c3ccccc3)c(=S)[nH]c21	3.0	-11.3	-7.2	73.0*	15.1	-8.7	-5.3
CCCCN(C=O)c1c(CC)nc2c(OCCOc3ccc(F)cc3)cccn12	.	.	-3.5	.	-5.4	7.2	.
COc1ccc([C@H]2Cc3cc(O)cc(O)c3C(=O)O2)cc1O	-4.5	-5.0	6.4	0.2	-0.2	-26.7	.
Cn1nc(/C=C/c2ccccc2)ccc1=O	-2.0	-0.5	-9.0	-7.7	0.4	-0.3	.
COc1ccc(Cl)cc1NC(=O)CN(C)C(=O)Cc1ccc2c(c1)CCC2	-1.0	-2.2	2.3	84.4*	-7.0	36.4	56.6*	Diaph ctr 10uM=53.1*;Diaph ctr 30uM=51.6*
O=C(Nc1ccncc1)C1CCN(S(=O)(=O)c2ccc(Cl)c(C(F)(F)F)c2)CC1	1.5	-1.9	-5.3	14.7	2.5	3.2	.
O=C1CCc2cc(S(=O)(=O)Nc3ccccc3)cc3c2N1CC3	-0.2	-2.1	3.5	5.9	-2.4	2.2	.
COc1ccccc1-n1c(=S)[nH]c2c(sc(=S)n2-c2ccccc2C)c1=O	-1.4	-7.6	-3.8	71.9*	16.3	-10.3	23.4
OCCC1CN(Cc2cccn2-c2ncccn2)CCN1CCc1ccccc1 (stereo unspecified)	1.4	-3.2	-5.8	1.7	-2.5	0.8	.
Cc1cc(C(C)(C)C)cc(C)c1CCNC(=O)c1c(C)noc1C	2.7	2.6	-9.5	0.8	-0.9	0.0	.
Cc1nn(C)c(C(=O)N/N=C/c2cccc3ccccc23)c1Cl	4.9	-2.3	33.7	76.1*	-4.8	.	38.8
O=S(=O)(c1ccccc1)N1CCN=C1SCc1cccc(Cl)c1	-0.6	1.0	-10.0	81.8*	6.4	-1.7	42.6
COc1c(Br)cc(Br)cc1C(=O)Nc1ccccc1N1CCCC1	-2.9	-6.6	-3.0	-12.0	-1.8	.	.
